Compound activity (PubChem)
Rows were chosen to be rich in hits. Some 27% of all compounds tested hit in one or more screens of this group.
Cav3 T inh = human Cav3.2 channel inhibition, primary screen; O95180; Cav3.2-expressing cells, Fluo-4 calcium fluorescence FDSS; active compounds read low; 4% of 100,000 active; B-score at 10 µM;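 active = single-dose well whose peak fluorescence ratio is a statistical outlier from its plate by either plate-standardised score or position-corrected B-score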
CYP2C9 inhib = inhibitors of human CYP2C9 | 20% of 96,000 active | CYP2C9 Supersomes, luciferin-H conversion, luminescence | AID 777 | inhibition, % at 5 µM | P11712;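 active = blocking of liver enzyme CYP2C9 beyond about 50% at 5 µM, limit read from the data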
CYP2C9 act = increases human cytochrome P450 2C9 activity; P11712; recombinant CYP2C9, luciferin-H conversion, luminescence; active compounds read high; factor 1 = untreated enzyme, 0 = blocked; activation factor at 5 µM; 1.4% of 96,000 active; AID 1024;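 active = activation factor of 2 or more for CYP2C9 at a 5 µM dose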
CYP2C19 act = cytochrome P450 2C19 (human) activation. recombinant CYP2C19, luciferin-H EGE luminescence; active compounds read high; 0 = fully inhibited enzyme, 1 = untreated enzyme. 96,000 tested, under 10 active. activation factor at 5 µM;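 active = activation factor of at least 2 at 5 µM in the primary screen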
CYP2C19 inh = inhibitors of human CYP2C19; inhibition, % at 5 µM; CYP2C19 Supersomes, luciferin-H EGE luminescence, 30 min; AID 778; 21% of 96,000 active; P33261;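 active = CYP2C19 inhibition above a set limit at 5 µM in the primary screen, cut at about 50% in these data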
Each line names hits and unclear results; the compound was inactive in the other large screens.

CNC(=S)N/N=C/c1c(C)nn(-c2ccccc2)c1Cl	none
COc1c(C(C)C)cc(NC(C)=O)cc1C(C)C	CYP2C19 inh 89
NS(=O)(=O)c1ccc(NC(=O)c2ccccc2Cl)cc1	none
CCC(CO)Nc1ncnc2c1cnn2-c1ccc(Cl)cc1 (configuration not stated)	CYP2C9 inhib 65
CCC(C)C(NC(=O)C(C)NC(=O)CNC(=O)CNC(=O)OCc1ccccc1)C(=O)OC (configuration not stated)	none (no result: CYP2C9 inhib, CYP2C9 act, CYP2C19 act, CYP2C19 inh)
CN(C)C(=O)C(=O)c1cccn1-c1ccccc1C#N	none
Cc1nn(C(=O)C(C)N2C(=O)c3ccccc3C2=O)c(C)c1Br (configuration not stated)	none
Cc1ccnc(SCC(=O)N2CCC(C(N)=O)CC2)n1	none
C#CCSC1=C(C#N)C(c2cccs2)C(C(=O)OCC)=C(C)N1 (configuration not stated)	CYP2C9 inhib 72, CYP2C19 inh 64
O=C(COC(=O)C1CC1)Nc1ccc(Oc2ccccc2)cc1	none
Cc1nn(Cc2ccccc2)c(C)c1NC(=O)c1cc2nc(-c3ccco3)cc(C(F)(F)F)n2n1	none
CCOc1ccc(NC2c3ccccc3C(=O)N2Cc2ccc3c(c2)OCO3)cc1 (configuration not stated)	CYP2C9 inhib 98, CYP2C19 inh 99
O=C(CN1CCN(Cc2ccc3c(c2)OCO3)CC1)Nc1ccc2c(c1)OCCO2	none
CCOc1ccc(S(=O)(=O)NC(C)(C)C)cc1-c1nc2c(C(C)(C)C)nn(C)c2c(=O)[nH]1	CYP2C9 inhib 66.5
Cc1ccc(NC(=O)COc2ccc(/C=C3/SC(=Nc4ccccc4)N(Cc4cccnc4)C3=O)cc2)cc1	CYP2C9 inhib 53
NC(=O)c1oc2ccccc2c1NC(=O)c1ccc(F)cc1	none
CCSc1nnc([C@H](Cc2ccccc2)NC(=O)OC(C)(C)C)o1	none
Cc1nc(Nc2ccc3c(c2)OCCO3)c2oc3ccccc3c2n1	CYP2C9 inhib 76, CYP2C19 inh 85
CCSc1ncc(Cl)c(C(=O)Nc2sc3c(c2C(=O)NCc2cccnc2)CCCC3)n1	none
CCOC(=O)c1cc(CNC(=O)c2c(C)oc3c2CCCC3)c(C)o1	none
CCCCN(N=Nc1nonc1OC)c1nonc1OC	CYP2C9 inhib 72.9, CYP2C19 inh 85.4
CC(=O)N(C)C1=C(N2CCOCC2)C(=O)c2ccccc2C1=O	none
CC(C)C1CC(c2csc(N)n2)CCO1 (configuration not stated)	none
Cc1cnn(C(=O)c2ccccc2Br)c1	none
O=C(c1cc(-c2cccs2)nc2ccccc12)N1CCN(S(=O)(=O)c2cccc(F)c2)CC1	CYP2C9 inhib 69.4
COC(=O)CN(c1c(C)cccc1C)S(C)(=O)=O	CYP2C19 inh 56
COc1cc(NC(=O)CN(c2ccc(C)cc2)S(=O)(=O)c2c(C)nn(C)c2C)cc(OC)c1	CYP2C9 inhib 54, CYP2C19 inh 66
CCOc1ccc(Br)cc1S(=O)(=O)Nc1ccc(N2CCOCC2)cc1	CYP2C9 inhib 54, CYP2C19 inh 64
Cc1ccccc1NCC(=O)c1ccc(Br)cc1	none (no result: CYP2C9 inhib, CYP2C9 act, CYP2C19 act, CYP2C19 inh)
Cc1c(NC(=O)CCCCCN2C(=O)C3C4C=CC(C4)C3C2=O)c(=O)n(-c2ccccc2)n1C (configuration not stated)	none
COc1ccc(CNC(=O)c2ccccc2SC)cc1	CYP2C19 inh 90
CC1COc2c(N3CCN(C)CC3)c(F)cc3c(=O)c(C(=O)O)cn1c23 (configuration not stated)	none (no result: CYP2C9 inhib, CYP2C9 act, CYP2C19 act, CYP2C19 inh)
O=C(NC1CCCCCCC1)C1CCN(S(=O)(=O)N2CCC3(CC2)OCCO3)CC1	CYP2C9 inhib 52, CYP2C19 inh 60 (no result: Cav3 T inh)
CCOC(=O)N1CCN(Cc2nc3c(c(=O)n(C)c(=O)n3C)n2Cc2cccc(C)c2)CC1	CYP2C9 inhib 67.4, CYP2C19 inh 85.6
Cc1ccc([N+](=O)[O-])cc1NC(=O)CN(C(=O)c1ccc(Cl)cc1)C1CCCCC1	Cav3 T inh -9.4
Cc1ccc(NC(=O)CSc2nc3ccccc3c3nc4ccccc4n23)cc1	none
c1cncc(-c2nc(NCC3COc4ccccc4O3)c3ccccc3n2)c1 (configuration not stated)	CYP2C9 inhib 88 (no result: Cav3 T inh)
COCCn1c(C)cc(C(=O)CSc2nc3ccccc3c(=O)[nH]2)c1C	none
CCOc1ccc(C(=O)N2CCC(C(=O)c3ccc4c(c3)OCCO4)CC2)cc1	CYP2C9 inhib 55, CYP2C19 inh 85
CCOC(=O)c1c(C)nc2sc3c(c2c1-c1ccc(OC)cc1)NC(c1ccccc1)NC3=O (configuration not stated)	none (no result: CYP2C9 inhib, CYP2C9 act, CYP2C19 act, CYP2C19 inh)
c1ccc2c(c1)CCN(c1ncnc3nc[nH]c13)C2	none
COCCn1c(SCC(=O)OC(C)C)nnc1-c1ccccc1	none
COc1ccccc1C(=O)Nc1ccc(S(=O)(=O)N2CCc3ccccc32)cc1	CYP2C9 inhib 89, CYP2C19 inh 73
CCOC(=O)c1c(C)c(-c2ccccc2)n(CC(=O)N2CCN(C)CC2)c1C	none
COc1cc(NC(=O)CCc2nc(-c3cccs3)no2)cc(OC)c1OC	none
Cn1c(N)c(C(=O)COC(=O)c2cc(C(F)(F)F)nc3ccccc23)c(=O)n(Cc2ccccc2)c1=O	none (no result: CYP2C9 inhib, CYP2C9 act, CYP2C19 act, CYP2C19 inh)
COC(=O)C1=C(C)N=C2SC(C)C(=O)N2C1c1ccc(C(=O)OC)cc1 (configuration not stated)	Cav3 T inh -4.6, CYP2C19 inh 78
O=C(CCn1c(=O)[nH]c2ccsc2c1=O)N(CCc1ccccc1)Cc1ccccc1	Cav3 T inh -4.4, CYP2C9 inhib 65, CYP2C19 inh 65
C=C(C)c1sc(-c2ccc(Cl)cc2)nc1C	none (no result: CYP2C9 inhib, CYP2C9 act, CYP2C19 act, CYP2C19 inh)
O=C(COc1ccc2ccccc2c1Br)Nn1cnnc1	CYP2C9 inhib 85, CYP2C19 inh 98
CCOc1ccccc1NC(=O)c1ccccc1-c1nc(-c2ccccc2OC)no1	Cav3 T inh -4.7, CYP2C9 inhib 63
CCn1c(SCc2ccc(OC)cc2)nnc1-c1ccncc1	CYP2C19 inh 92
O=C(C1CC1)N1CCC(c2nc(-c3ccc(S(=O)(=O)N4CCCC4)cc3)no2)CC1	none
CCCC(=O)NC(C)c1nc(-c2ccc(C)cc2)no1 (configuration not stated)	none (no result: CYP2C9 inhib, CYP2C9 act, CYP2C19 act, CYP2C19 inh)
c1ccc(-c2ccc(-n3ccnc3)cc2)cc1	CYP2C9 inhib 90, CYP2C19 inh 99
O=C(CSc1nnc(-c2ccccc2Br)o1)Nc1cccc2ccccc12	none
COc1ccc(S(=O)(=O)N2CCN(c3ccc4nnc(-c5ccc(F)cc5)n4n3)CC2)cc1	CYP2C9 inhib 97, CYP2C19 inh 90
CN(C)C=Nc1c(Br)cc(Br)c2nonc12	Cav3 T inh -4.2
N#CC1=C(N)Oc2cc(O)ccc2C1c1cccs1 (configuration not stated)	CYP2C9 inhib 74.3, CYP2C19 inh 75.9
Cc1ccc(CC(=O)Nc2nc3ccccc3s2)cc1	Cav3 T inh -6.7
CCCn1c(CN2CCN(c3cccc(Cl)c3)CC2)nc2c1c(=O)n(C)c(=O)n2C	Cav3 T inh -4.8
N#Cc1ccsc1NC(=O)CSc1ncnc2ccccc12	CYP2C9 inhib 64.5
CCOC(=O)c1c(CC(C)C)csc1NC(C)=O	CYP2C9 inhib 62.3
O=C(CN(C(=O)c1cc2c(s1)CCC2)C1CCCC1)NCc1cccs1	CYP2C9 inhib 82, CYP2C19 inh 66
Cc1ccc(C2CC(C(F)F)n3ncc(C(=O)Nc4c(C)nn(Cc5c(F)cccc5Cl)c4C)c3N2)cc1 (configuration not stated)	none (no result: CYP2C9 inhib, CYP2C9 act, CYP2C19 act, CYP2C19 inh)
O=c1c2[nH]c3cccc(Cl)c3c2ncn1Cc1ccncc1	CYP2C9 inhib 52, CYP2C19 inh 58
